# Hits are enriched below; roughly 10% of the tested compounds scored in any of these assays.
# JMJD2A Tudor inh: qHTS Assay for Inhibitors of JMJD2A-Tudor Domain. Lysine-specific demethylase 4A (Homo sapiens), O75164. AlphaScreen JMJD2A-Tudor / H3K4me3 peptide binding. Potency, µM (highest dose often 114 µM), without a hit: at the highest dose activity change, negative = inhibition, most hits filed as inhibitors. 4.4% of 390,000 active. AID 504339, 2011; note: potency is the fitted concentration of half-maximal effect; % is set by controls: 0 for no effect and ±100 for the full control effect; nearly all actives have a fitted effect of over 50% in size
# G9a block: qHTS Assay for Inhibitors of Histone Lysine Methyltransferase G9a | Histone-lysine N-methyltransferase EHMT2 (Homo sapiens), Q96KQ7 | G9a H3K9 monomethylation, AlphaScreen, 2 h | Potency, µM (titrated, usually from 102 µM), for inactives: at the top dose activity, negative = inhibition, most hits filed as inhibitors | 8.8% of 350,000 active; note: potency is the fitted concentration of half-maximal effect; % is set by controls: 0 for no effect and ±100 for the full control effect; nearly all actives have a fitted effect of over 75% in size
#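 Step 1: enzyme (final 20 nM) with compound, 15 min RT. Step 2: substrate peptide 500 nM and SAM 20 uM, 2 h RT. Step 3: anti-H3K9me1 antibody and AlphaScreen beads, 10 min, then plate read.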
# CtBP-E1A blk: qHTS Assay for Inhibitors of the CtBP/E1A Interaction; AlphaScreen GST-E1A/His-CtBP binding, 1536-well; active compounds read low; 0.49% of 340,000 active; AID 651724, 2012; CtBP / adenovirus E1A interaction (AlphaScreen); activity change, % (no concentration beside the values); in the data active = activity change below about -65%; inconclusive = mostly about -30% to -63%; note: % is set by controls: 0 for no effect and ±100 for the full control effect
#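 Steps: dispense buffer (Tris pH 8.0, NaCl 300 mM, TCEP 1 mM, BSA, Tween 20); add 5X protein mix (GST-E1A, His-CtBP, 125 nM each); pin 23 nL compound; 2 h at 37 °C, dark; add 5X beads (50 ug/mL); 1 h; read.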
# BAZ2B block: qHTS Assay for Inhibitors of BAZ2B; Bromodomain adjacent to zinc finger domain protein 2B (Homo sapiens), Q9UIF8; AlphaScreen BAZ2B-H3K14Ac peptide displacement; Potency, µM (series often up to 114 µM), for the others: at the top dose activity change, negative = inhibition, hits mostly inhibitors; 4.4% of 360,000 active; note: potency is the fitted concentration of half-maximal effect; % is set by controls: 0 for no effect and ±100 for the full control effect; nearly all actives have a fitted effect of over 60% in size
#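 AlphaScreen displacement: compounds (up to 110uM) incubated 30 min at room temperature with a preformed 50 nM BAZ2B/50 nM biotinylated H3K14Ac peptide complex in PBS pH 7.4 with Tween-20. Donor and acceptor beads at 10 ug/mL final added, 20 min light-protected before reading.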
# Six1-Eya2 inh: qHTS Assay for Inhibitors of the Six1/Eya2 Interaction | AlphaScreen GST-Six1/His-Eya2 binding, biochemical; active compounds read low | activity change, % (concentration not given with the values) | 0.56% of 360,000 active; in the data active = activity change below about -65%; inconclusive = mostly about -30% to -63%; note: % is set by controls: 0 for no effect and ±100 for the full control effect
#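 GST-Six1 + His-Eya2 (5X stock: 250/500 nM); Tris pH 8.0, 300 mM NaCl, 0.05% BSA, 0.02% Tween 20; GSH donor/Ni acceptor beads; 1 h 37 °C dark; AlphaScreen readout.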
# HP1b binding inh: HTS for Inhibitors of HP1-beta Chromodomain Interactions with Methylated Histone Tails. AlphaScreen HP1-beta / biotin-H3K9me3 peptide binding. Potency, µM (series often up to 114 µM), for the others: top-dose activity change, negative = inhibition, usual class: inhibitors. 0.56% of 390,000 active; note: potency is the fitted concentration of half-maximal effect; nearly all actives have a fitted effect of over 70% in size
#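 Compound inhibition of the preformed complex between 50 nM HP1-beta and 50 nM biotinylated H3K9me3 peptide was read by AlphaScreen. Buffer was PBS pH 7.4 with 0.01% Tween-20. Incubations ran 30 min at room temperature, with 10 ug/mL donor/acceptor beads.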
# Numbers without * were called inactive; ? = inconclusive; / = not tested or not shown; [ ] = another dose, or the depositor's remark. Unless noted, calls come from the whole dose curve; as a rule, active = well fitted inhibition curve with a large enough effect; inconclusive = small, poorly fitted or top-dose-only effect; inactive = no such curve, though single readings can be large or run the other way.
SMILES,JMJD2A Tudor inh,G9a block,CtBP-E1A blk,BAZ2B block,Six1-Eya2 inh,HP1b binding inh
CNC(=O)c1c(NC(=O)c2nc3ccccc3s2)sc2c1CCC2,/,39.8µM*,/,-9.6%,/,/
CN(C)c1ccc(/C=N/N(CCO)C2=NS(=O)(=O)c3ccccc32)cc1,-14.1%,27.9%,/,5.2%,-66.9*,22.1%
Cc1csc2nc(COC(=O)c3ccc(NC(=O)C(C)Oc4ccccc4)cc3)cc(=O)n12 (configuration not stated),?,33.4%[59 µM],/,-2.6%,/,50.5%
CCn1c(SCc2c(F)cccc2Cl)nc(=O)c2c(C(=O)OC)cc(C3CC3)nc21,-32.1%,-26.8%[59 µM],/,-12.6%,/,13.4%[57 µM]
CCn1c2ccccc2c2nnc(NN)nc21,50.1µM*,?,-1.2,?,-13.0,0.6%
COc1cccc(CNC(=O)CSc2ncc(S(=O)(=O)c3ccc(Br)cc3)c(=O)[nH]2)c1,-6.1%,-3.7%[59 µM],/,1.4%,/,28.3%
Cc1ccc(NS(=O)(=O)c2ccc(-c3cc(C)no3)cc2)c(C)c1,-5.5%,1.5%[59 µM],/,-2.1%,/,44.9%
CN(C)S(=O)(=O)c1ccc(C(=O)Nc2ccccc2SCCC#N)cc1,-12.4%,5.01µM*,/,/,4.2,8.8%
O=C(Nc1ccc(C(=O)OCc2cc(=O)n3nc(C4CC4)sc3n2)cc1)c1ccccc1,-4.6%,?,/,-3.8%,/,27.8%
COc1cc(/C=C2/C(=N)N3C(c4ccccc4)=CSC3=NC2=O)ccc1OCC(=O)O,?,/,4.5,50.1µM*,-5.4,-31.1%
CN(C)c1ccc(P(=O)(OC2CCCCC2)C(O)c2ccccn2)cc1 (configuration not stated),?,/,-3.2,44.7µM*,-16.2,41.3%
C#CCOCCOCCOCCNc1nc(N2CCN(C(=O)CCCCCCCCCCNC(=O)[C@H](CCCCN)n3cc(CCO)nn3)CC2)nc(N2CCN(C(=O)CCCCCCCCCCNC(=O)[C@H](CCCN=C(N)N)n3cc(C[C@@H](C)CC)nn3)CC2)n1,44.7µM*,24.4%[2.33 µM],-11.3,50.1µM*,-9.7,?
Cc1cc(C(=O)N/N=C/c2ccc(-c3cccc([N+](=O)[O-])c3)o2)n[nH]1,-17.3%,-7.6%,-24.8,-18.1%,-13.6,33.4%
O=C(CN1CCN(Cc2ccc(F)cc2)CC1)Nc1ccccc1F,-0.3%,13.3%,/,-0.3%,5.7,88.0%
CCOC(=O)/C(C)=C1\NC(C)(C)Cc2ccccc21,22.4µM*,2.51µM*,-0.5,17.8µM*,4.9,25.1µM*
OCCN(Cc1ccccc1)Cc1cccc(Cl)c1Cl,10µM*,?,6.1,50.1µM*,9.0,?
COc1ccc2nc(NNC(=O)c3cc(=O)c4ccccc4o3)sc2c1,56.2µM*,8.91µM*,-11.9,50.1µM*,-9.3,?
COc1ccc(CC(=O)Nc2ccc3nc(N4CCCCC4)cc(C)c3c2)cc1,-14.0%,4.0%[59 µM],/,1.3%,/,45.5%
O=C(Nc1cc(C(F)(F)F)ccc1N1CCCC1)c1ccc2c(c1)OCO2,-19.9%,44.7µM*,-3.7,-20.0%,-3.5,51.4%
CCOC(=O)N1CCN(C(=O)c2cn(C)c(=O)c3c2c2ccccc2n3C)CC1,-5.8%,-33.6%[59 µM],36.9,-0.8%,24.3,40.3%
